Only some compounds are listed: those with a hit (about 11% of all), similar ones and a draw of the others.
G9a block – qHTS Assay for Inhibitors of Histone Lysine Methyltransferase G9a; Histone-lysine N-methyltransferase EHMT2 (Homo sapiens), Q96KQ7; G9a H3K9 monomethylation, AlphaScreen, 2 h; Potency, µM (series often up to 102 µM), inactives show top-dose activity, negative = inhibition, usual class: inhibitors; actives 8.8% (n = 350,000); AID 504332, 2011; note: potency is the fitted concentration of half-maximal effect; nearly all actives have a fitted effect of over 75% in size
Target sequence (Q96KQ7 913-1193 limits assumed): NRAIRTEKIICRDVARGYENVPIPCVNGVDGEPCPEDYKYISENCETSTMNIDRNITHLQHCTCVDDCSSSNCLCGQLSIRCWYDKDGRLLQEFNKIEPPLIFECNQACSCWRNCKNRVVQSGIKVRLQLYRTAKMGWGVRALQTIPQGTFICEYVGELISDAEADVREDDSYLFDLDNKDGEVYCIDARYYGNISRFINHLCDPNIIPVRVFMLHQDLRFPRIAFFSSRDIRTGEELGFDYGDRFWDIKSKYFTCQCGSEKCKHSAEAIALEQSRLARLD
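Chemiluminescent proximity detection of H3K9 monomethylation, read after 10 min bead incubation in the dark. Reaction: 20 nM G9a, 500 nM biotin-H3K9 peptide, 20 uM SAM cofactor, 2 h, room temperature, following 15 min enzyme-compound preincubation.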
Tau fluor cs – Counterscreen qHTS for Inhibitors of Tau Fibril Formation, Fluorescence Polarization; tau K18 P301L Alexa594 fluorescence, heparin fibrillization; Potency, µM (doses to about 57.7 µM), without a hit: at the top dose activity change, negative = decrease; actives 0.93% (n = 280,000); AID 1463, 2008; note: potency is the fitted concentration of half-maximal effect; nearly all actives have a fitted effect of over 55% in size
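Human tau K18 P301L (15 uM unlabeled, 0.24 uM Alexa 594-labeled) in 100 mM sodium acetate pH 7 with 20 uM heparin, 6 hr at 37 C. ThT 30 uM added, 1 hr ambient; Alexa 594 FP and total fluorescence read at 555/632 nm.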
Tau FP inhib – qHTS for Inhibitors of Tau Fibril Formation, Fluorescence Polarization. Microtubule-associated protein tau (Homo sapiens), P10636. actives 0.39% (n = 280,000). AID 1468, 2008. Potency, µM (series often up to 57.7 µM), inactives show top-dose activity, negative = inhibition, actives largely listed as inhibitors. K18 P301L tau heparin fibrillization, Alexa594 FP, 6 h; note: potency is the fitted concentration of half-maximal effect; nearly all actives have a fitted effect of over 55% in size
Target sequence (P10636 561-689 P618L limits assumed): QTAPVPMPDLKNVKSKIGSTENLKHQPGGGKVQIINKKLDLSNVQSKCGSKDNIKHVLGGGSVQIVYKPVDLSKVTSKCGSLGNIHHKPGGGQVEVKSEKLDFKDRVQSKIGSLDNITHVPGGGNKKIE
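Heparin (20 uM) drove fibril formation of recombinant tau K18 P301L, 15 uM unlabeled with 0.24 uM Alexa 594 label, for 6 hr at 37 C in 100 mM sodium acetate pH 7. Fluorescence polarization (555/632 nm) read 1 hr after 30 uM ThT.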
Sfp inh – qHTS Assay for Inhibitors of Bacillus subtilis Sfp phosphopantetheinyl transferase (PPTase); actives 3.5% (n = 310,000); AID 1490, 2009; Biochemical Sfp PPTase activity, qHTS; Potency, µM, inactives show largest response in the series, negative = inhibition, actives largely listed as inhibitors;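 note: the enzyme is Sfp with the accession as filed and its product quenches rhodamine fluorescence; potency is the fitted concentration of half-maximal effect; 0% = enzyme reaction without inhibitor and -100% = no enzyme wells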
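Reaction rates are the 30-min fluorescence difference (ex 525, em 598 nm) in wells containing 15 nM Sfp, 5 uM rhodamine-CoA and 12.5 uM BHQ-2-YbbR at pH 7.6 with 10 mM MgCl2.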
Coupling enz – qHTS Assay for Inhibitors of Fructose-1,6-bisphosphate Aldolase from Giardia Lamblia: Coupling assay counterscreen. actives 0.67% (n = 290,000). AID 2472, 2010. coupling enzyme system counterscreen, AmpLite Red fluorescence. activity change, negative = inhibition, % at 58.2 µM, hits read low; in the data active = activity change below about -30%
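First, compound is pin-transferred into glyceraldehyde-3-phosphate coupling-enzyme reagent at 57.5 uM final and held 10 min at RT. Next, substrate, coupling system and AmpLite Red are added. After 20 min RT, fluorescence (525/598 nm) is read.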
Tau ThT inhib – qHTS for Inhibitors of Tau Fibril Formation, Thioflavin T Binding; recombinant tau K18 P301L (four-repeat tau fragment), heparin-induced fibrillization, ThT fluorescence; Potency, µM (highest dose often 57.4 µM), for the others: top-dose activity, negative = inhibition, hits mostly inhibitors; Microtubule-associated protein tau (Homo sapiens), P10636; AID 1460, 2008; actives 2.1% (n = 270,000); note: potency is the fitted concentration of half-maximal effect; nearly all actives have a fitted effect of over 55% in size
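Recombinant human tau K18 fragment […] carrying P301L, 15 uM unlabeled plus 0.24 uM Alexa 594-labeled, was fibrillized with 20 uM heparin in 100 mM sodium acetate pH 7 for 6 hr at 37 C; 30 uM ThT fluorescence read after 1 hr.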
* marks the source's active call; other numbers are inactive results; ? = inconclusive; nt = not tested or not shown; ! = not active in a repeat; [ ] = another dose, or the depositor's remark. Unless noted, calls come from the whole dose curve; as a rule, active = well fitted curve in the direction sought with a large enough effect; inconclusive = small, poorly fitted or top-dose-only effect, or another doubt; inactive = no such curve, though single readings can be large; an effect the other way counts as inactive or inconclusive. Unless noted, % is set by controls: 0 for no effect and ±100 for the full control effect.

SMILES	G9a block	Tau fluor cs	Tau FP inhib	Sfp inh	Coupling enz	Tau ThT inhib
CCOc1ccc(S(=O)(=O)NCCCl)cc1	nt	-8%	-1%	-1%	-1	-9%
O=C1CC(c2ccccc2)c2c(n3ncnc3[nH]c2=O)N1 (centres undefined)	-16%[59 µM]	11%	10%	nt	nt	8%
O=S(=O)(c1ccccc1)c1nc(-c2ccco2)oc1Nc1ccccc1	7.9µM*	?	?	3%	-7	?
CNCc1ccccc1Sc1cccc(O)c1	18%[59 µM]	0%	-2%	10%	0	3%
COCCN(C)Cc1cn(-c2ccc(F)cc2F)nc1-c1ccccc1C	nt	-13%	4%	89µM*	-2	?
Cc1cccc(C)c1NC(=O)CN(C)C(=O)Cc1cccc(C(F)(F)F)c1	-2%	nt	nt	12%	2	nt
O=C(c1ccco1)N1CCN(Cc2cc(=O)oc3cc(O)ccc23)CC1	22µM*	nt	nt	nt	nt	nt
COc1ccc2nc3c(cc2c1)Cc1ccccc1-3	nt	?	1%	-6%	-25	?
Oc1ccc(-c2sc(Nc3ccccc3)n[n+]2-c2ccc(F)cc2)cc1	35µM*	nt	nt	20%	-1	nt
Cc1cc(C)c(OCC(=O)OCC(=O)N2c3ccccc3CC2C)c(C)c1 (centres undefined)	14%	nt	nt	nt	nt	nt
CN(C)c1ccc(NC(=O)Nc2csc3ccccc23)cc1	8.9µM*	7.1µM*[quencher]	-13%	19%	4	3.5µM*
CC(=O)Nc1ccccc1NC(=O)C/C(C)=N/NC(=O)c1ccccn1	3%[12.7 µM]	9%	2%	-11%	-4	-6%
Cc1no[n+]([O-])c1COc1cccc(/C=N/Nc2nncn2N)c1	nt	-23%	?	-3%	-28	?
COC(=O)CCCC1=CC2=CC(=O)C(C)(OC(=O)c3cccs3)C(=O)C2=CN1C1CCCCC1 (centres undefined)	-27%[59 µM]	-6%[11.6 µM]	10%[11.6 µM]	-4%	-41*!	-13%[11.5 µM]
CCc1ccc2c(c1)C1(NN=C(c3cccc4ccccc34)S1)C(=O)N2 (centres undefined)	?	?	13%	-3%	-7	16µM*
O=C(Nc1cccnc1)C(Cc1ccccc1)n1cccc1 (centres undefined)	50µM*	-7%	0%	-13%	2	-5%
COCCN1C(=O)/C(=C/c2ccc(N3CCCC3)cc2C)SC1=S	-9%[0.501 µM]	-13%	?	9%	-2	7.1µM*
CCN(CC)C(=O)CSc1nc2c(c(=O)n(C)c(=O)n2C)n1Cc1ccccc1	0%[59 µM]	0%	-1%	nt	nt	2%
COc1cccc(CNc2ccc3[nH]c(=O)[nH]c3c2)c1OCc1ccccc1F	45µM*	nt	nt	-13%	4	nt
C=CC[n+]1c(-c2ccc(Cl)cc2Cl)csc1Nc1c(C)n(C)n(-c2ccccc2)c1=O	?	-26%	-3%	-27%	1	?
Cc1nc2sc3c(c2c(=O)[nH]1)CCCC3	32%	-1%	2%	22%	1	4%
CN1/C(=C\C(=S)NC(=O)c2ccc([N+](=O)[O-])cc2)C(C)(C)c2ccccc21	45µM*	-3%	3%	?	1	?
CC[C@@H]1C(c2cccc(Cl)c2)=NN(c2ccc(Br)cc2)[C@H]1C(=O)N1CCOC1=O	275%[59 µM]	?	-6%	17%	-3	?
N#CC1=C(N)NC(SCC(=O)O)=C(C#N)C12CCCC2	35µM*	-13%	-3%	56µM*	6	?
Nc1ccccc1SCC(=O)Nc1ccc2c(c1)OCO2	67%	nt	nt	-5%	nt	nt
SMILES	G9a block	Tau fluor cs	Tau FP inhib	Sfp inh	Coupling enz	Tau ThT inhib
CCn1cc(S(=O)(=O)c2cccc(C)c2)c(=O)c2cc(F)c(N3CCCC(C)C3)cc21 (centres undefined)	6%[59 µM]	1%	3%	nt	nt	5%
COc1ccccc1N1CCN(c2ncnc3c2cnn3C)CC1	-14%[59 µM]	-6%	-11%	nt	nt	-2%
Cc1ccc(/C=C/C(=O)Nc2ccccc2C(N)=O)o1	10µM*	-8%	-1%	nt	nt	-10%
O=C(NCCNCc1cccs1)c1ccccc1F	6.3µM*	-4%	-5%	-24%	4	-4%
COc1cc(C(O)C(=O)O)ccc1O (centres undefined)	11µM*!	-7%	-6%	7%	nt	-9%
N#Cc1cccc2c1-c1ccccc1/C2=N/NC(N)=O	7%	nt	nt	0%	-1	nt
COc1ccc(/C=C/C(=O)c2cc(F)ccc2OC(=O)c2ccc(OC)c(OC)c2)cc1OC	56µM*	9%	5%	0%	-5	9%
CCOC(=O)C1(C)C=C(Nc2ccc(C(N)=O)cc2)C(=O)N1c1ccccc1 (centres undefined)	2%[59 µM]	-4%	-3%	nt	nt	5%
COc1cc(/C=C/c2cccc[n+]2C)ccc1OCC(=O)Nc1ccccc1C	-7%[59 µM]	nt	nt	16%	2	nt
CCOc1cccc(N(C(=O)CNC(=O)c2ccco2)C(C(=O)NCC2CCCO2)c2ccccc2)c1 (centres undefined)	10%	nt	nt	-1%	0	nt
O=C(COC(=O)c1cncc(Br)c1)NCCC1=CCCCC1	50µM*	2%	5%	-13%	-1	-11%
CCOC(=O)c1ccc(NC(=S)Nc2cccc(N)n2)cc1	-30%	?	-11%	8.9µM*	-30	?
COc1ccc(-c2noc(-c3ccc(N4CCCCC4C)c([N+](=O)[O-])c3)n2)cc1OC (centres undefined)	?	-6%	-4%	nt	nt	6%
N#Cc1cc2ccccc2nc1SCc1ccccn1	35µM*	-28%	-7%	-21%	2	16µM*
O=C(CCCc1ccccc1)N1CCN(c2ccc([N+](=O)[O-])cc2)CC1	32%[0.501 µM]	-20%	-5%	2%	1	2.2µM*
CCOc1ccc(NC(=O)c2sc(-n3nc(C)c(CCC(C)C)c3C)nc2C)cc1	15%[59 µM]	-21%	8%	nt	nt	?
COc1ccc(-n2ncc3c(NCc4ccco4)ncnc32)cc1	45µM*	-22%	-3%	-2%	-9	?
O=C(Cc1cccc2ccccc12)Nc1ccc(N2CCOCC2)cc1	nt	-13%	1%	-2%	-11	?
c1ccc2sc(N3CCN(Cc4nnnn4CC4CCCO4)CC3)nc2c1 (centres undefined)	28µM*	-5%	3%	-7%	2	-13%
